# What was measured:
# [1] = tested on: Vero E6 infected with SARS-CoV-2; test: morphology score (similarity to uninfected cells); higher = more like uninfected cells; conditions: 24 h
# [2] = tested on: Vero E6 infected with SARS-CoV-2; test: SARS-CoV-2 infection rate relative to infected DMSO; higher = more infection, active = 60 or less; conditions: 24 h
smiles,measurement,setting,value
N#CC(=C(/N)Sc1ccccc1N)/C(C#N)=C(/N)Sc1ccccc1N (10 µM),morphology score,[1],-0.197
same,SARS-CoV-2 infection rate,[2],113% (inactive)
COc1ccc(CN2C(=O)C(=O)c3cc(OC(F)(F)F)ccc32)cc1 (0.833333 µM),morphology score,[1],0.0284
same,SARS-CoV-2 infection rate,[2],102% (inactive)
COc1c(-c2ccc3cc(NS(C)(=O)=O)ccc3c2)cc(-n2ccc(=O)[nH]c2=O)cc1C(C)(C)C [dasabuvir] (10 µM),morphology score,[1],0.123
same,SARS-CoV-2 infection rate,[2],106% (inactive)
CC(C)C[C@H](NC(=O)CNC(=O)c1cc(Cl)ccc1Cl)B1OC(=O)C(CC(=O)O)(CC(=O)O)O1 (0.833333 µM),morphology score,[1],-0.0464
same,SARS-CoV-2 infection rate,[2],108% (inactive)
NCCc1cc[nH]n1 [betazole] (10 µM),morphology score,[1],-0.0835
same,SARS-CoV-2 infection rate,[2],105% (inactive)
O=C(COc1cccc2c(=O)[nH]ccc12)c1ccccc1 (10 µM),morphology score,[1],0.0752
same,SARS-CoV-2 infection rate,[2],87% (inactive)
"CCn1c(O)nnc1-c1ccc(Cl)cc1 [5-(4chlorophenyl)-4-ethyl-2,4-dihydro-3H-1,2,4-triazol-3-one] (0.833333 µM)",morphology score,[1],0.0166
same,SARS-CoV-2 infection rate,[2],110% (inactive)
Cc1ccc(CCCO)c(NCc2ccc3nc(NCCCN4CCOCC4)n(Cc4nc(C)ccc4O)c3c2)c1 (10 µM),morphology score,[1],0.227
same,SARS-CoV-2 infection rate,[2],96.5% (inactive)
CCc1nc(-c2cccc(C)c2)c(-c2ccnc(NC(=O)c3ccccc3)c2)s1 (10 µM),morphology score,[1],0.171
same,SARS-CoV-2 infection rate,[2],104% (inactive)
NCCNc1ccc(NCCN)c2c1C(=O)c1ccncc1C2=O [pixantrone] (10 µM),morphology score,[1],0.328
same,SARS-CoV-2 infection rate,[2],71% (inactive)
CC(=O)O[C@H]1C[C@@]2(C)[C@@H](C[C@@H](O)[C@H]3[C@@]4(C)CC[C@@H](O)[C@@H](C)[C@@H]4CC[C@@]32C)/C1=C(\CCC=C(C)C)C(=O)O [fusidic-acid] (10 µM),morphology score,[1],0.063
same,SARS-CoV-2 infection rate,[2],98% (inactive)
